Results reported in PubChem BioAssay (Tox21).
Where “and” joins values, the source holds several entries; their conditions need not be identical. Equal values may be shown once. Records with an inconclusive call do not appear. Calls of active or inactive are those of the source. Unless noted, the call rests on the fitted dose curve; in most records, active means well fitted curve in the direction sought with a large enough effect in the repeat runs; inconclusive means weak or mixed curves; inactive means no such curve, though single readings can be large; an effect the other way counts as inactive or inconclusive.

Experiments:
[1] = target: Luciferin 4-monooxygenase (Photinus pyralis) (UniProt P08659); assay: qHTS assay to identify small molecule inhibitors of firefly luciferase (AID 1224835); further: nearly all actives have a fitted effect of over 25% in size; further: potency means the concentration at half of the fitted maximal effect
Chain of Luciferin 4-monooxygenase (Photinus pyralis) (P08659 whole entry, looked up): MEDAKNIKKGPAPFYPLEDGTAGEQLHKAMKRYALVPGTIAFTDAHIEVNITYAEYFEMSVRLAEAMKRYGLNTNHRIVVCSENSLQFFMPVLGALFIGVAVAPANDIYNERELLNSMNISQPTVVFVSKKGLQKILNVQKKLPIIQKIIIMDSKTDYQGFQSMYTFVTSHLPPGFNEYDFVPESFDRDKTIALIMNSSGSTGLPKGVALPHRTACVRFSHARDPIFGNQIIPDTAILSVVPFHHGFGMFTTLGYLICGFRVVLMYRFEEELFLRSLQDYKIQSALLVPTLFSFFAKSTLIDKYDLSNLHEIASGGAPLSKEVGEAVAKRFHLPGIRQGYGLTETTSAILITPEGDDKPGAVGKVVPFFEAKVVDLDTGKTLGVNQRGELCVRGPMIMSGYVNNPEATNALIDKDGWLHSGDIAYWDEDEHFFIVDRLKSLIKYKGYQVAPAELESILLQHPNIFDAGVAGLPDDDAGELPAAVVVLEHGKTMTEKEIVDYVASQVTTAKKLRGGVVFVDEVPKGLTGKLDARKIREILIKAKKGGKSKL
Procedure, shortened: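 Inhibition of purified Photinus luciferase is measured by luminescence. Substrate levels (D-luciferin, ATP) sit at their KM values. Each compound is tested in a concentration series.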

[2] = qHTS assay to identify small molecule agonists of the constitutive androstane receptor (CAR) signaling pathway - cell viability counter screen (AID 1224836); further: nearly all actives have a fitted effect of over 45% in size; further: potency means the concentration at half of the fitted maximal effect
Procedure, shortened: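 Fluorescence from CellTiter-Fluor indicates live cells after 23 h exposure. The human hepatoma line expresses hCAR and a CYP2B6-2.2kb reporter. Incubation medium contains 0.75 uM PK11195 (final).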

[3] = qHTS assay to identify small molecule antagonists of the constitutive androstane receptor (CAR) signaling pathway - cell viability counter screen (AID 1224837); further: nearly all actives have a fitted effect of over 45% in size; further: potency means the concentration at half of the fitted maximal effect
Procedure, shortened: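 Fluorescence from CellTiter-Fluor served as the viability signal. Human hepatoma HepG2 cells stably bearing hCAR and CYP2B6-2.2kb received compound plus CITCO (50 nM final) for 23 hr.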

[4] = target: Nuclear receptor subfamily 1 group I member 3 (Homo sapiens) (UniProt Q14994); assay: qHTS assay to identify small molecule antagonists of the constitutive androstane receptor (CAR) signaling pathway (AID 1224838);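 further: HepG2 cells stably expressing hCAR with CYP2B6 luciferase reporter stimulated by CITCO; nearly all actives have a fitted effect of over 40% in size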; further: potency means the concentration at half of the fitted maximal effect
Chain of Nuclear receptor subfamily 1 group I member 3 (Homo sapiens) (Q14994 whole entry, looked up): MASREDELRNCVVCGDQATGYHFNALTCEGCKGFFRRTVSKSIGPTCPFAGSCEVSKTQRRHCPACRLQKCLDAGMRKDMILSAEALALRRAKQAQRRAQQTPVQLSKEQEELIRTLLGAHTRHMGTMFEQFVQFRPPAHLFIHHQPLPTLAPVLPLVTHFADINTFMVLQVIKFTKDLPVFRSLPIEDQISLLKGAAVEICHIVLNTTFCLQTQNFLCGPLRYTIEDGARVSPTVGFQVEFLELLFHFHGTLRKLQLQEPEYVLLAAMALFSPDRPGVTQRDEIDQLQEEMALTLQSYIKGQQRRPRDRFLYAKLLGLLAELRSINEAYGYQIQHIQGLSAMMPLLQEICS
Procedure, shortened: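 Quantitative HTS in double-stable HepG2-CYP2B6-hCAR cells. After 4 h plating, cells get compound (15 concentrations) and CITCO at 50 nM final, incubate 24 h at 37 C, then ONE-Glo luminescence is read.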

[5] = target: Nuclear receptor subfamily 1 group I member 3 (Homo sapiens) (UniProt Q14994); assay: qHTS assay to identify small molecule agonists of the constitutive androstane receptor (CAR) signaling pathway (AID 1224839); further: nearly all actives have a fitted effect of over 15% in size; further: potency means the concentration at half of the fitted maximal effect;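 on activation: HepG2 cells stably carrying human CAR and a CYP2B6 luciferase reporter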
Procedure, shortened: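 Stable hCAR/CYP2B6-2.2kb HepG2 line in DMEM with 10% FBS; compounds (15 concentrations) and 0.75 uM PK11195 final, 24 h at 37 C/5% CO2, then ONE-Glo luminescence after 30 min.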

[6] = qHTS assay to identify small molecule antagonists of the estrogen related receptor signaling pathway with the pleiotropic PPARgamma coactivator (PGC) from Tox21 10K library (AID 1224841; call rule not given here; further: actives are mostly falling curves and most rising ones were filed inactive; nearly all actives have a fitted effect of over 50% in size; further: potency means the concentration at half of the fitted maximal effect)
Procedure, shortened: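 Compound exposure ran 18 hours at 37 C in PGC/ERR cells (2,000/well) that had first rested 6 hours in a 37 C/5% CO2 incubator. Luciferase activity was then detected with One-Glo after a 30-minute room-temperature step.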

[7] = qHTS assay to identify small molecule agonists of the estrogen related receptor signaling pathway with the pleiotropic PPARgamma coactivator (PGC) from Tox21 10K library (AID 1224842); further: nearly all actives have a fitted effect of over 15% in size
Procedure, shortened: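 Luminescence from One-Glo (30 min, room temperature) measured after PGC/ERR cells had 18 h at 37 C with pinned compound (23 nL in DMSO). Cells had been seeded at 2,000 per well and pre-incubated 6 h.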

[8] = target: Thyrotropin receptor (Homo sapiens) (UniProt P16473); assay: qHTS assay to identify small molecule agonists of the thyroid stimulating hormone receptor (TSHR) signaling pathway (AID 1224843; calls by dose curve; further: nearly all actives have a fitted effect of over 45% in size)
Chain of Thyrotropin receptor (Homo sapiens) (P16473 whole entry, looked up): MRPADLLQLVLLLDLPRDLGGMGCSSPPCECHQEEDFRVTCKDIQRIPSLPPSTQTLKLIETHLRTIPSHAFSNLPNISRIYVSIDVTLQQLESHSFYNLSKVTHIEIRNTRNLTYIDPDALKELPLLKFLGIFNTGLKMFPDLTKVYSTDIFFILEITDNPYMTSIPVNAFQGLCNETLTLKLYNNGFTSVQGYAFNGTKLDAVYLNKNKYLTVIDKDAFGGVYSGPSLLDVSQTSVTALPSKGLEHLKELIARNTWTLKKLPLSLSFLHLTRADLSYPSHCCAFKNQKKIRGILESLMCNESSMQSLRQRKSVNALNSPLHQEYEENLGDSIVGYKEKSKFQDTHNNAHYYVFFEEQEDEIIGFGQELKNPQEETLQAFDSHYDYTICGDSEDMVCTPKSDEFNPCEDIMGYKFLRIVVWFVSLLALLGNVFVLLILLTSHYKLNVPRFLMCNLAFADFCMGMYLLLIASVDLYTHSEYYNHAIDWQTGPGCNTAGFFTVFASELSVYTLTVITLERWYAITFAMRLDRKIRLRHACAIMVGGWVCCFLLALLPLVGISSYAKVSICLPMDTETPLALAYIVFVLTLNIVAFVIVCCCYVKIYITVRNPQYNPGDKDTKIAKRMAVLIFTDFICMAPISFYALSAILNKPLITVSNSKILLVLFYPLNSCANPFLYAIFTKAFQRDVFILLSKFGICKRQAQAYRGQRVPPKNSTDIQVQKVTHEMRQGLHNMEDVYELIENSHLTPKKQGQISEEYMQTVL
Procedure, shortened: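 Screening of the Tox21 10K collection used HEK293 cells engineered with TSHR at 800 cells per well. After a 30-min room-temperature compound exposure, HTRF cAMP reagents were added and fluorescence recorded 1 h later.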

[9] = qHTS assay to identify small molecule agonists of the hypoxia (HIF-1) signaling pathway - cell viability counter screen (AID 1224844; calls by dose curve; further: nearly all actives have a fitted effect of over 50% in size; further: potency means the concentration at half of the fitted maximal effect)
Procedure, shortened: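 Luminescent ATP content (CellTiter-Glo, 30 min, room temperature) served as the viability measure in HRE-bla ME-180 cells exposed to compounds for 17 hrs in low-serum medium (0.5% dialyzed FBS).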

[10] = qHTS assay to identify small molecule agonists of H2AX - cell viability counter screen (AID 1224847; calls by dose curve; further: nearly all actives have a fitted effect of over 30% in size; further: potency means the concentration at half of the fitted maximal effect)
Procedure, shortened: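 Viability of CHO-K1 (wild type) cells after 3 hr compound exposure was measured by CellTiter-Glo luminescence.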

[11] = qHTS assay to identify small molecule agonists of the estrogen related receptor (ERR) signaling pathway from Tox21 library (AID 1224849; calls by dose curve; further: nearly all actives have a fitted effect of over 15% in size); details: ERR reporter cell line, ONE-Glo luciferase, 18 h
Procedure, shortened: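 We plated ERR reporter cells, waited 6 h, added compounds in DMSO by pin tool and incubated them 18 h at 37 C. ONE-Glo was then added and luminescence read after 30 min.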

[12] = qHTS RealTime-Glo MT Cell Viability Assay in HEK293 cells - 32 hour (AID 1224868); further: nearly all actives have a fitted effect of over 50% in size; further: potency means the concentration at half of the fitted maximal effect
Procedure, shortened: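 Assay medium contained NanoLuc luciferase plus cell-permeant prosubstrate, added with HEK293 cells at 600 cells/well. After 5 h at 37 C/5% CO2 compounds were added; plates stayed at 37 C for 40 h with serial luminescence reads.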

[13] = A CellTox Green Cytotoxicity Assay to monitor cytotoxicity in HEK293 cells - 0 hour (AID 1224869); further: nearly all actives have a fitted effect of over 50% in size
Procedure, shortened: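 Each value comes from one timepoint of a single continuous run in which HEK293 cells with CellTox Green were exposed to compound for up to 40 h at 37 C, dye fluorescence rising with cell death.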

[14] = qHTS RealTime-Glo MT Cell Viability Assay in HepG2 cells - 40 hour (AID 1224870); further: nearly all actives have a fitted effect of over 50% in size; further: potency means the concentration at half of the fitted maximal effect
Procedure, shortened: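 Real-time viability: cells seeded at 600 per well together with NanoLuc and cell-permeant prosubstrate, compounds added after 5 h incubation. Luminescence tracked at 0, 8, 16, 24, 32 and 40 h of exposure.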

[15] = qHTS assay to identify small molecule antagonists of the estrogen related receptor (ERR) signaling pathway from Tox21 library - cell viability counter screen (AID 1224834); further: nearly all actives have a fitted effect of over 30% in size; further: potency means the concentration at half of the fitted maximal effect
Procedure, shortened: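 Viability readout (CellTiter-Fluor fluorescence, 30 min at 37 C) multiplexed with the ERR assay; cells treated 17.5 h at 37 C with compounds delivered in DMSO.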

[16] = qHTS RealTime-Glo MT Cell Viability Assay in HepG2 cells - 24 hour (AID 1224867); further: nearly all actives have a fitted effect of over 50% in size; further: potency means the concentration at half of the fitted maximal effect
Procedure, shortened: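 qHTS, HepG2, 600 cells/well, RealTime-Glo (NanoLuc + prosubstrate) added with cells; 5 h preincubation; DMSO compound addition; 37 C; luminescence at 0/8/16/24/32/40 h.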

[17] = qHTS assay to identify small molecule antagonists of the estrogen related receptor signaling pathway with the pleiotropic PPARgamma coactivator (PGC) from Tox21 10K library - cell viability counter screen (AID 1224840; active means well fitted cell-killing curve with a large enough effect in the repeat runs, not every such curve was filed as active; further: nearly all actives have a fitted effect of over 40% in size; further: potency means the concentration at half of the fitted maximal effect)
Procedure, shortened: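 Compounds in DMSO, alongside positive and negative controls, were pinned onto PGC/ERR cells (2,000 per well). Exposure lasted 17.5 hours at 37 C, followed by a 30-minute CellTiter-Fluor incubation and fluorescence reading.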

[18] = qHTS assay to identify small molecule agonists of H2AX (AID 1224845; active means well fitted activation curve with a large enough effect in the signal ratio in the repeat runs, not every such curve was filed as active; the % refers to the signal ratio; further: potency means the concentration at half of the fitted maximal effect)
Procedure, shortened: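 Phospho-H2AX Ser139 measured by HTRF (ex 320 nm; em 665 and 620 nm) after 24 hr antibody incubation. Compounds, 15 concentrations, 0.76% DMSO, were applied to CHO-K1 cells for 3hr at 37C before lysis.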

[19] = qHTS assay to identify small molecule agonists of the hypoxia (HIF-1) signaling pathway (AID 1224846; active means well fitted activation curve with a large enough effect in the signal ratio in the repeat runs, not every such curve was filed as active; the % refers to the signal ratio)
Procedure, shortened: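 Measured by blue/green FRET after loading CCF4-AM: beta-lactamase expressed from a hypoxia response element in ME-180 cells. Test agents were delivered in DMSO and left 17 hrs; cells had been plated 5 hrs earlier in low-serum (0.5% dialyzed FBS) medium.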

[20] = qHTS assay to identify small molecule antagonists of the estrogen related receptor (ERR) signaling pathway from Tox21 library (AID 1224848); further: nearly all actives have a fitted effect of over 50% in size; further: potency means the concentration at half of the fitted maximal effect
Procedure, shortened: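 Antagonist-mode screen of the Tox21 10K library in an NTP-provided ERR reporter cell line; 18 h compound exposure at 37 C, luminescence measured with ONE-Glo.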

[21] = at 92.4 µM (top of the series) unless noted
On the % scale 0 is the no-effect control and ±100 the full control effect.

CCCCCCCCCCCCCCCC(=O)OC[C@H](O)[C@H]1OC(=O)C(O)=C1O
active: Potency [1] 63.3 µM | Potency [9] 54.9 µM
inactive: Potency [2] | Potency [3] | Potency [4] | Potency [5] | Potency [6] | Potency [7] | Potency [8] | Potency [10] | activity change, positive = activation [11, 21] -29.6% | Potency [12] | Potency [13] | Potency [14]

O=c1cc(-c2ccc(O)cc2)oc2cc(O)cc(O)c12
active: Potency [15] 49.2 µM and 30.6 µM | Potency [2] 55.2 µM | Potency [5] 24.7 µM and 61.1 µM
inactive: Potency [4] | Potency [8] | Potency [16] | Potency [13] | Potency [14]

CCCCN1CCCC[C@H]1C(=O)Nc1c(C)cccc1C
inactive: Potency [15] | Potency [2] | Potency [3] | Potency [17] | Potency [8] | Potency [9] | Potency [18] | Potency [16] | Potency [12] | Potency [13] | Potency [14]

CCC(CN)=C(c1ccccc1)c1ccccc1
inactive: Potency [1] | Potency [2] | Potency [3] | Potency [4] | Potency [5] | Potency [17] | Potency [8] | Potency [18] | Potency [19] | Potency [16] | Potency [12] | Potency [14]

O=C(c1ccc(F)cc1)C1CCN(CCn2c(=O)[nH]c3ccccc3c2=O)CC1
active: Potency [12] 9.52 µM
inactive: Potency [1] | Potency [2] | Potency [3] | Potency [4] | Potency [5] | Potency [17] | Potency [6] | Potency [7] | Potency [8] | Potency [10] | activity change, positive = activation [11, 21] -25.2% [at 42.5 µM] | Potency [14]

CN(C)c1ccc(SC#N)cc1
active: Potency [4] 27.3 µM
inactive: Potency [15] | Potency [2] | Potency [5] | Potency [17] | Potency [9] | Potency [18] | Potency [19] | Potency [10] | Potency [16] | Potency [12] | Potency [13] | Potency [14]

O=c1c(-c2ccccc2)c1-c1ccccc1
active: Potency [15] 8.41 µM | Potency [6] 9.44 µM | Potency [9] 13.4 µM | Potency [20] 8.41 µM | Potency [16] 16.9 µM | Potency [12] 13.4 µM | Potency [14] 15.1 µM
inactive: Potency [2] | Potency [3] | Potency [7] | activity change, positive = activation [11, 21] -61.4% [at 42.5 µM]

O=c1cccccc1O
active: Potency [18] 40.9 µM
inactive: Potency [1] | Potency [2] | Potency [3] | Potency [4] | Potency [5] | Potency [17] | Potency [8] | Potency [16] | Potency [13] | Potency [14]

Oc1ccc(Cl)cc1Sc1cc(Cl)ccc1O
inactive: Potency [5] | Potency [7] | Potency [18] | activity change, positive = activation ([11]; at 42.5 µM (top of the series)) -51.1% | activity change, positive = activation ([11]; at 92.4 µM (top of the series)) -52% | Potency [13]
active: Potency [15] 30.6 µM and 26.6 µM | Potency [4] 68.5 µM | Potency [6] 13.7 µM and 10.6 µM | Potency [9] 26.8 µM | Potency [20] 10.8 µM and 11.9 µM | Potency [12] 19.5 µM and 23.9 µM

C/C=C1/C(=O)C[C@H]2[C@@H]3CCC4=CC(=O)CC[C@]4(C)[C@H]3CC[C@]12C
inactive: Potency [4] | Potency [9] | Potency [18] | Potency [19] | Potency [10] | Potency [14]
active: Potency [15] 60.9 µM | Potency [5] 8.61 µM | Potency [12] 48.8 µM

CCOC(=O)O[C@H](C)OC(=O)c1ccc2c(c1)cc(C(=O)NC1CCN(C(C)C)CC1)n2Cc1cc(-c2ccc(Cl)s2)on1
active: Potency [15] 28.6 µM | Potency [3] 64.1 µM | Potency [4] 64.1 µM | Potency [17] 22.7 µM | Potency [9] 28.9 µM | Potency [18] 42 µM | Potency [10] 37.5 µM | Potency [16] 11.5 µM | Potency [12] 11.5 µM | Potency [14] 10.2 µM
inactive: Potency [5]

Cc1cccc(CN2CCN(C(c3ccccc3)c3ccc(Cl)cc3)CC2)c1 (configuration not stated)
active: Potency [20] 26.6 µM
inactive: Potency [1] | Potency [2] | Potency [3] | Potency [4] | Potency [5] | Potency [17] | Potency [7] | Potency [18] | activity change, positive = activation [11, 21] -29.2% [at 42.5 µM] | Potency [16] | Potency [12] | Potency [13] | Potency [14]

CCOc1nc2cccc(C(=O)OC(C)OC(=O)OC3CCCCC3)c2n1Cc1ccc(-c2ccccc2-c2nn[nH]n2)cc1 (configuration not stated)
active: Potency [1] 56.4 µM | Potency [17] 43.2 µM | Potency [6] 54.4 µM | Potency [9] 19.5 µM | Potency [18] 45 µM | Potency [10] 63.5 µM | Potency [20] 34.3 µM | Potency [12] 9.76 µM
inactive: Potency [2] | Potency [3] | Potency [4] | Potency [5] | Potency [7] | Potency [8] | activity change, positive = activation [11, 21] -65.4%

O=[N+]([O-])c1cc([N+](=O)[O-])c2ccc(S(=O)(=O)O)cc2c1O
inactive: Potency [9] | Potency [10] | Potency [12] | Potency [13] | Potency [14]
active: Potency [15] 12.1 µM | Potency [2] 27.1 µM | Potency [3] 24.2 µM | Potency [17] 24.2 µM

Clc1ccc2nsnc2c1NC1=NCCN1
inactive: Potency [1] | Potency [2] | Potency [3] | Potency [4] | Potency [5] | Potency [17] | Potency [6] | Potency [7] | Potency [8] | Potency [9] | Potency [18] | Potency [19] | Potency [10] | Potency [20] | activity change, positive = activation [11, 21] -5.33% [at 42.5 µM] | Potency [16] | Potency [12] | Potency [13] | Potency [14]
